{"source": "PubChem BioAssay (NCI)", "note": "This is part of a sample that, as a whole, favours compounds with a hit. Of some 83,000 tested, about 20% had one in any assay.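 Compound tested at a single concentration for 48 hours in 96-well plates; a percent growth value below 10 was scored as active.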 A number with no mark means an inactive call. Active and inactive are the calls of the source.", "data": [{"tested_on": "HCT-15 colon", "assay": "NCI-60 one-dose screen, 48 h (100 = growth as untreated, 0 = no growth, -100 = all killed)", "settings": "10 µM unless noted", "values": [{"smiles": "CSc1nnc(-c2cc3c([nH]c4ccccc43)c(-c3cccc(O)c3)n2)n1-c1ccccc1", "growth": "26.7%"}, {"smiles": "Nc1cc(C(=O)NC[C@H]2CN(c3ccc(N4CCC(C(=O)O)CC4)cc3)C(=O)O2)ccc1Cl", "growth": "102%"}, {"smiles": "CC(C)(Sc1cc(C(C)(C)C)c(OC(=O)CCCC(=O)O)c(C(C)(C)C)c1)Sc1cc(C(C)(C)C)c(OC(=O)CCCC(=O)O)c(C(C)(C)C)c1", "growth": "7.28% (active)"}, {"smiles": "C=CCn1c(SCC(=O)Nc2ccc(C(=O)/C=C/c3ccc(Cl)cc3)cc2)nnc1-c1ccc(Br)cc1", "growth": "81.2%"}, {"smiles": "CCOC(=O)c1nn(-c2ccc(S(N)(=O)=O)cc2)c2nc(C)cc(=O)n12", "growth": "108%"}, {"smiles": "CN(C)CCNC(=O)c1cc2c3cc(Cl)ccc3[nH]c2c2ncccc12", "growth": "14.2%"}, {"smiles": "COc1ccccc1NC(=O)N=Nc1c(O)[nH]c2ccccc12", "growth": "94.4%"}, {"smiles": "CC(=O)N1N=C(c2ccc(C(F)(F)F)c(F)c2)CC1c1[nH]c(C)c(C(=O)NCC(F)(F)F)c1C", "note": "(stereo not given)", "growth": "95.3%"}, {"smiles": "O=C(/C=C(/C=C/c1ccc2[nH]ccc2c1)OB(F)F)/C=C/c1ccc2[nH]ccc2c1", "growth": "-52.9% (active)"}, {"smiles": "CCOC(=O)c1cc2c(n1Cc1cc(OC)c(OC)c(OC)c1)-c1nc(N)sc1CCC2", "growth": "35.9%"}, {"smiles": "N#Cc1ccc(O)c(C2=NCC(c3ccccc3)O2)c1", "note": "(stereo not given)", "growth": "20.8%"}, {"smiles": "CC(=O)c1c(C)nc(SCC(=O)Nc2cccc(O)c2)n1-c1ccc(Cl)cc1", "growth": "95%"}, {"smiles": "O=C(Nc1cccc2ccccc12)NC1CC1", "growth": "112%"}, {"smiles": "CCOC(=O)c1c2c(n3cccc(F)c13)C(=O)c1ncccc1C2=O", "growth": "12.7%"}, {"smiles": "O=c1c2ccccc2n2cnc3ccc(Cl)c1c32", "growth": "66.4%"}, {"smiles": "CC(C)c1ccc(-n2c(=S)[nH]c3sc4cc(O)ccc4c3c2=O)cc1", "growth": "97.7%"}, {"smiles": "N#Cc1c(-c2ccccc2)cc(-c2ccccc2)n(CCCC(=O)Nc2ccccc2N)c1=O", "growth": "28.1%"}, {"smiles": "COc1cc2c(cc1OCCCN1CCN(CCCOc3cc4c(cc3OC)C(=O)N3CCC[C@H]3C=N4)CC1)C=CC(C)(C)O2", "growth": "-98% (active)"}, {"smiles": "CCC(C(=O)[C@@H](C)[C@@H](O)[C@H](C)[C@@H]1O[C@@H]([C@@H](CC)C(=O)ONC(=O)c2ccccc2)CC[C@@H]1C)[C@H]1O[C@]2(C=CC(=O)[C@]3(CC[C@@](C)([C@H]4CC[C@](O)(CC)[C@H](C)O4)O3)O2)[C@H](C)C[C@@H]1C", "note": "(stereo not given in full)", "growth": "13.7%"}, {"smiles": "CN1C(=O)/C(=C\\c2nc([P+](c3ccccc3)(c3ccccc3)c3ccccc3)c(N3CCOCC3)o2)SC1=S", "growth": "91.3%"}, {"smiles": "COc1ccc(/C=C/C(=O)c2cccc(OCCCCOc3cccc(C(=O)/C=C/c4ccc(OC)c(OC)c4)c3)c2)cc1OC", "growth": "80.9%"}, {"smiles": "O=S(=O)(Nc1cc(Cl)ccc1Cl)c1ccc(-c2cnc(C3CC3)o2)cc1", "growth": "26.2%"}, {"smiles": "C=C1C(=O)O[C@H]2[C@H]1CC/C(COC(=O)c1cc3ccccc3s1)=C\\CC[C@@]1(C)O[C@@H]21", "growth": "-62.4% (active)"}, {"smiles": "N=C(N)c1ccc(-c2ccc(-c3ccccc3)o2)cc1", "growth": "-62.1% (active)"}, {"smiles": "c1cnc2c(-c3nc4ccc5[nH]ncc5c4c4c3CCCC4)c[nH]c2c1", "growth": "43.9%"}, {"smiles": "Cc1nc2sc(C(=O)Nc3cccc(Br)c3)c(N)c2cc1C(O)c1ccccc1", "note": "(stereo not given)", "growth": "21%"}, {"smiles": "Cn1ccnc1C(=O)/C=C/c1ccc(CC(=O)Nc2cc(C(F)(F)F)cc(C(F)(F)F)c2)cc1", "growth": "53%"}, {"smiles": "C=C1C(=O)O[C@H]2[C@H]1CC/C(Cn1cc(-c3ccccc3)nn1)=C\\CC[C@@]1(C)O[C@@H]21", "growth": "-70.4% (active)"}, {"smiles": "Oc1c(I)cc(I)cc1CNCc1ccccn1", "growth": "26.8%"}, {"smiles": "CCOC(=O)c1cc2c(n1C)-c1nc(NC(C)=O)sc1CCC2", "growth": "88.3%"}, {"smiles": "COc1c(C(=O)Nc2ccc(C)c(Br)c2)ccc2ccccc12", "growth": "61.2%"}, {"smiles": "O=C(Nc1ccc(Oc2cccc(F)c2)c(Cl)c1)c1cccnc1", "growth": "29.9%"}, {"smiles": "COC12C=C/C(=C(/C(=O)OCc3ccncn3)C(=O)CCCCCCCCC3(OC)C=C/C(=C(/C(=O)OCc4ccncn4)C(=O)CCCCCCCC1)O3)O2", "growth": "-28.5% (active)"}, {"smiles": "COC1=CC(c2ccc[nH]2)=N/C1=C\\c1[nH]c(C)c(C(=O)OC(C)C)c1C", "growth": "-30.1% (active)"}, {"smiles": "O=C(Nc1cccc(Cl)c1)Nc1cccc(Cn2c(=O)[nH]c3ccc(Oc4ncccn4)cc3c2=O)c1", "growth": "80.6%"}, {"smiles": "Cc1ccc(C)n1-c1ccccc1-n1c(C)ccc1C", "growth": "115%"}, {"smiles": "COc1ccc(/C=C/C(=O)c2ccc(Nc3ccnc4cc(Cl)ccc34)cc2)cc1", "growth": "77.7%"}, {"smiles": "CCN(CC)c1ccc(\\C=N/N=C(N)/C(N)=N\\N=C/c2ccc(N(CC)CC)cc2)cc1", "growth": "92.4%"}, {"smiles": "O=[N+]([O-])c1cccc(-c2nc3cc4nc5ccccc5[nH]c4cc3n2)c1", "growth": "99.5%"}, {"smiles": "COc1ccc(/C=C(\\C#N)n2nnc3cc(Cl)ccc32)cc1", "growth": "0.0447% (active)"}]}]}
